Calls of active or inactive are those of the source. No rule for the calls is given here.
Molecular target: Microtubule-associated protein tau (Homo sapiens) (UniProt P10636)
Assay: Tau Fibrillization assay
Settings: His6-htau40 arachidonic acid fibrillization, TEM filament length; at 0.72 µM; stronger effect = lower value
Description: NIH Molecular Libraries Screening Centers Network [MLSCN] NIH Chemical Genomics Center [NCGC] MLSCN Grant: 1 X01 MH079825-01 Assay Provider: Jeffrey A. Kuret, Ohio State University NCGC Assay Overview: A number of solution-based assays are available for quantifying the amount of aggregated protein, such as fluorescence spectroscopy, sedimentation, and static and laser light scattering. However, none of these methods allows direct visualization of filaments. Transmission electron microscopy (TEM) can complement these solution-based assays by providing information on filament morphology and length distributions. In vitro fibrillization of htau40 was performed in the presence or absence of selected compounds. The resultant filaments were detected after absorption onto formvar and carbon coated grids and examined by TEM. Random digital images of each experimental condition were obtained, imported into imaging software, and quantified for filament length and number.
NCGC Assay Protocol Summary Aggregation of His6-htau40 (5 uM final concentration) in assembly buffer was induced with arachidonic acid (50 uM final concentration) in the presence or absence of selected library compounds. Each compound was tested at IC50 and four times the IC50values as determined by the tau ThS binding assay. After incubation (18 h at 37 degrees Celsius), reactions were diluted 5-fold in distilled water and assayed by transmission electron microscopy as described previously (Necula and Kuret, 2004). […] 28(3), 251-60. Necula, M., Chirita, C. N., and Kuret, J. (2003) J. Biol. Chem. 278, 46674-46680.

Microtubule-associated protein tau (Homo sapiens), sequence (P10636 whole entry, looked up): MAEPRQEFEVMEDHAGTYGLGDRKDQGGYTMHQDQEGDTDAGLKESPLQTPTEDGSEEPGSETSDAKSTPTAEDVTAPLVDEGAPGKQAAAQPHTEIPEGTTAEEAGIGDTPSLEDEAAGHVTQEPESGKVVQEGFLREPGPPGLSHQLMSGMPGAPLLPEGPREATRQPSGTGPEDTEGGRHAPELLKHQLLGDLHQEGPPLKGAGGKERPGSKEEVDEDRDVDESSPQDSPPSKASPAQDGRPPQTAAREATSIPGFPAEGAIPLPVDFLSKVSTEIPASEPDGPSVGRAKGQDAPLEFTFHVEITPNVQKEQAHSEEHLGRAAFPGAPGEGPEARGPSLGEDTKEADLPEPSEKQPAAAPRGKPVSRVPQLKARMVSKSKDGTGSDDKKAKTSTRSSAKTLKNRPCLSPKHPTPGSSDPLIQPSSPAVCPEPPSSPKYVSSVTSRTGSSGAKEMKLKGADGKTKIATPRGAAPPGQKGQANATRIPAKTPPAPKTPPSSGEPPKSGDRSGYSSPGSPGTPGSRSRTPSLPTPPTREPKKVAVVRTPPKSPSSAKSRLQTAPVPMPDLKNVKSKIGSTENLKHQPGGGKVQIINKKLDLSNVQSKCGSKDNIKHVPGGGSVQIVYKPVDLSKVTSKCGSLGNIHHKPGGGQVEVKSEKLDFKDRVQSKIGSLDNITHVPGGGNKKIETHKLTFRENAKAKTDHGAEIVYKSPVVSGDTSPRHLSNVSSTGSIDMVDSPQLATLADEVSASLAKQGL

| SMILES | filament length |
| --- | --- |
| CN(C)c1ccc(C(=C2C=CC(=[N+](C)C)C=C2)c2ccc(N(C)C)cc2)cc1 | 50.3% (active) |

Same assay, conditions: His6-htau40 arachidonic acid fibrillization, TEM filament length; at 0.76 µM; stronger effect = lower value

| SMILES | filament length |
| --- | --- |
| Cc1cc(-c2ccc(N=Nc3ccc4c(S(=O)(=O)O)cc(S(=O)(=O)O)c(N)c4c3O)c(C)c2)ccc1N=Nc1ccc2c(S(=O)(=O)O)cc(S(=O)(=O)O)c(N)c2c1O | 91.8% (inactive) |

Same assay, conditions: His6-htau40 arachidonic acid fibrillization, TEM filament length; at 4 µM; stronger effect = lower value

| SMILES | filament length |
| --- | --- |
| CN(C)c1ccc(/C=C2/C(=O)Nc3ccccc32)cc1 | 41.8% (active) |

Same assay, conditions: His6-htau40 arachidonic acid fibrillization, TEM filament length; at 6.4 µM; stronger effect = lower value

| SMILES | filament length |
| --- | --- |
| N=C1C=CC(=C(c2ccc(N)cc2)c2ccc(N)cc2)C=C1 | 50.8% (active) |

Same assay, conditions: His6-htau40 arachidonic acid fibrillization, TEM filament length; at 8.2 µM; stronger effect = lower value

| SMILES | filament length |
| --- | --- |
| COc1cccc2c1C(=N)c1c(O)c3c(c(O)c1C2=O)C[C@](O)(C(C)=O)C[C@@H]3O[C@H]1C[C@H](N)[C@@H](O)[C@H](C)O1 | 86.9% (inactive) |

Same assay, conditions: His6-htau40 arachidonic acid fibrillization, TEM filament length; at 8.4 µM; stronger effect = lower value

| SMILES | filament length |
| --- | --- |
| Cc1ccc2nc(-c3ccc(N=Nc4cc(S(=O)(=O)O)c5ccccc5c4O)cc3)sc2c1S(=O)(=O)O | 111% (inactive) |

Same assay, conditions: His6-htau40 arachidonic acid fibrillization, TEM filament length; filament length at lower concentration; at 0.18 µM; stronger effect = lower value

| SMILES | filament length [%] |
| --- | --- |
| CN(C)c1ccc(C(=C2C=CC(=[N+](C)C)C=C2)c2ccc(N(C)C)cc2)cc1 | 109 |

Same assay, conditions: His6-htau40 arachidonic acid fibrillization, TEM filament length; filament length at lower concentration; at 0.19 µM; stronger effect = lower value

| SMILES | filament length [%] |
| --- | --- |
| Cc1cc(-c2ccc(N=Nc3ccc4c(S(=O)(=O)O)cc(S(=O)(=O)O)c(N)c4c3O)c(C)c2)ccc1N=Nc1ccc2c(S(=O)(=O)O)cc(S(=O)(=O)O)c(N)c2c1O | 116 |

Same assay, conditions: His6-htau40 arachidonic acid fibrillization, TEM filament length; filament length at lower concentration; at 1 µM; stronger effect = lower value

| SMILES | filament length [%] |
| --- | --- |
| CN(C)c1ccc(/C=C2/C(=O)Nc3ccccc32)cc1 | 94.5 |

Same assay, conditions: His6-htau40 arachidonic acid fibrillization, TEM filament length; filament length at lower concentration; at 1.6 µM; stronger effect = lower value

| SMILES | filament length [%] |
| --- | --- |
| N=C1C=CC(=C(c2ccc(N)cc2)c2ccc(N)cc2)C=C1 | 114 |

Same assay, conditions: His6-htau40 arachidonic acid fibrillization, TEM filament length; filament length at lower concentration; at 2.1 µM; stronger effect = lower value

| SMILES | filament length [%] |
| --- | --- |
| COc1cccc2c1C(=N)c1c(O)c3c(c(O)c1C2=O)C[C@](O)(C(C)=O)C[C@@H]3O[C@H]1C[C@H](N)[C@@H](O)[C@H](C)O1 | 91.3 |
| Cc1ccc2nc(-c3ccc(N=Nc4cc(S(=O)(=O)O)c5ccccc5c4O)cc3)sc2c1S(=O)(=O)O | 100 |

Source: PubChem BioAssay AID991 (National Center for Advancing Translational Sciences (NCATS), 2007)
